High-throughput results as filed in PubChem.
This is a sample that favours compounds with a hit; in the whole collection about 4% have one here.
FGF22 binding = shifts melting point of recombinant human FGF22 | Q9HCT0 | recombinant FGF22 thermal shift, SYPRO orange fluorescence; percent of sucrose octasulfate shift, DMSO zero | activity (Tm shift, normalised), % at 9.99 µM | 1.5% of 340,000 active;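 active means mean Tm shift, scaled 0 neutral to 100 positive control, at about 1.3% or above, every replicate too, limit read from the data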
Target sequence (Q9HCT0 whole entry, looked up): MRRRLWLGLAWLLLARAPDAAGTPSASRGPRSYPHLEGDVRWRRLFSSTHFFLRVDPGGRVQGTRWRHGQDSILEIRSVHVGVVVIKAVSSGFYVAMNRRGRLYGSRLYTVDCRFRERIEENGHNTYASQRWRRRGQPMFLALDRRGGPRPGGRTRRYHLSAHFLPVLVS
ERAP1 inh = blocks human ERAP1 aminopeptidase activity; Q9NZ08; recombinant ERAP1, Leu-AMC fluorescence, 60 min; inhibition, % at 10.7 µM; 0.15% of 340,000 active; AID 652197;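 active means mean replicate inhibition of at least 30%, or all replicates individually reaching that 30% level; inactive means mean below 30% and not every replicate reaching it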;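 further: 0% = neutral control wells and 100% = L-leucinethiol positive control wells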
DENV2 CPE = protects cells from dengue virus 2 cytopathic effect; DENV2-infected cells, cytopathic effect rescue, plate reader; AID 651640; 1.7% of 350,000 active; CPE inhibition, % at 9.99 µM; in the data active means CPE inhibition above about 20%, passing the limit was not always enough; tested in BHK-21 cells;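 further: 0% = median of neutral control wells and 100% = median of positive control wells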
RAD52 anneal inh = inhibitors of human RAD52 DNA annealing | recombinant RAD52 DNA annealing, FRET fluorescence | inhibition, % at 18.7 µM | AID 651710 | 0.46% of 360,000 active;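 active means every replicate showing at least 50% inhibition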
Target sequence (P43351 whole entry, looked up): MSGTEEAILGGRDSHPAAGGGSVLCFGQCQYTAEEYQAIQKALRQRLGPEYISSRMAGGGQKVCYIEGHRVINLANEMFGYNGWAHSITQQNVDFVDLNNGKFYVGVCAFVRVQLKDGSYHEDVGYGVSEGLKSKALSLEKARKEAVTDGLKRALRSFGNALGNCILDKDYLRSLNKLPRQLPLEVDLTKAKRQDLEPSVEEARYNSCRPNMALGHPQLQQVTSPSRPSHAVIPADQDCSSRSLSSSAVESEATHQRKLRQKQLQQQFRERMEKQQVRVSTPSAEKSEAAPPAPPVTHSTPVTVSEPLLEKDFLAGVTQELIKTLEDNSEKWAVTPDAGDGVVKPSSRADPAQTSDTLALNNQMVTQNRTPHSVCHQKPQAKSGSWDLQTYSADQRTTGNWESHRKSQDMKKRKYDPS
AF4-AF9 inh = inhibitors of human MLL-AF4/AF9 interaction. inhibition, % at 10 µM. 0.47% of 350,000 active. AlphaScreen, biotin-AF4 peptide binding to FLAG-AF9. AID 651704. P42568;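 active means every replicate reaching a set inhibition limit, whatever the replicate mean, cut at about 25% in these data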;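 further: 0% = plate neutral control median and 100% = total signal loss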
* marks the source's active call; other numbers are inactive results; ! = a repeat was not active.

`COc1ccc(S(=O)(=O)N[C@@H]2C=C[C@H](CC(=O)NCc3ccccc3F)O[C@@H]2CO)cc1` gave FGF22 binding 0.1, ERAP1 inh -16.1, DENV2 CPE inconclusive, RAD52 anneal inh 14.0 and AF4-AF9 inh -12.5.
Screening COc1ccc(OC)c(-c2cc(C(=O)NC3CCCC3)c3ccccc3n2)c1 returned FGF22 binding 0.0, ERAP1 inh -1.0, DENV2 CPE 36.1*, RAD52 anneal inh -25.3 and AF4-AF9 inh 1.6.
For Cc1ccc(CSCC(=O)Nc2ccccc2F)cc1 the results were FGF22 binding 43.5*, ERAP1 inh 1.7, DENV2 CPE inconclusive, RAD52 anneal inh -4.4 and AF4-AF9 inh -0.1.
C[C@@H]1CN([C@@H](C)CO)C(=O)c2cc(NC(=O)Nc3ccc(C(F)(F)F)cc3)ccc2O[C@@H](C)CCCCO[C@H]1CN(C)Cc1ccc(Cl)c(Cl)c1 was read as FGF22 binding 0.3, ERAP1 inh 2.1, DENV2 CPE 23.8*, RAD52 anneal inh -10.0 and AF4-AF9 inh -0.4.
Screening Cc1ccc(S(=O)(=O)N(C)C[C@H]2Oc3ncc(C#CC4(O)CCCC4)cc3C(=O)N([C@H](C)CO)C[C@H]2C)cc1 returned FGF22 binding 0.0, ERAP1 inh 1.2, DENV2 CPE 20.8*, RAD52 anneal inh 9.1 and AF4-AF9 inh 1.5.
`CC1CC2=C(C(=O)O1)C(c1ccc(Cl)cc1)Nc1ccccc1N2` (stereo not drawn) gave FGF22 binding -0.2, ERAP1 inh 1.4, DENV2 CPE 87.9*, RAD52 anneal inh -15.3 and AF4-AF9 inh -1.0.
`CC=Cc1ccc2n(c1=O)C[C@H]1[C@H](CO)[C@@H](C(=O)NCCC)[C@@H]2N1Cc1cccnc1` (mixture of isomers) gave FGF22 binding -0.3, ERAP1 inh 0.3, DENV2 CPE 14.0, RAD52 anneal inh -13.0 and AF4-AF9 inh 1.2.
For CCCNC(=O)N[C@H]1C=C[C@H](CC(=O)NC2CCC2)O[C@H]1CO the results were FGF22 binding -0.1, ERAP1 inh 4.7, DENV2 CPE 26.2*, RAD52 anneal inh 1.8 and AF4-AF9 inh 2.0.
For CC(C)Nc1nc(NC(C)C)nc(C(=O)OCCO)n1 the results were FGF22 binding 0.1, DENV2 CPE -2.9, RAD52 anneal inh -41.6 and AF4-AF9 inh -0.6.
`CN1C(=O)c2cc(NC(=O)C3CC3)ccc2OC[C@H]2O[C@@H](CC(=O)NCc3ccccc3F)CC[C@@H]21` gave FGF22 binding 0.1, ERAP1 inh 3.3, DENV2 CPE 10.3, RAD52 anneal inh 4.6 and AF4-AF9 inh 1.7.
Screening O=C(Cc1ccccc1)NCC(=O)OCC(=O)c1ccccc1Cl returned FGF22 binding 112.3*, ERAP1 inh 1.5, DENV2 CPE -2.0, RAD52 anneal inh -6.8 and AF4-AF9 inh 2.1.
Screening O=C(O)/C(=C\c1ccc(Br)cc1)NC(=O)c1cccs1 returned FGF22 binding -0.2, ERAP1 inh 3.3, DENV2 CPE 1.5, RAD52 anneal inh -11.1 and AF4-AF9 inh -1.1.
`C[C@@H]1CCCCO[C@H](CN(C)Cc2ccc(Cl)c(Cl)c2)[C@H](C)CN([C@@H](C)CO)C(=O)c2cc(NC(=O)Nc3ccc(C(F)(F)F)cc3)ccc2O1` gave FGF22 binding 0.4, ERAP1 inh 2.1, DENV2 CPE -4.1, RAD52 anneal inh -15.1 and AF4-AF9 inh -0.2.
For O=C(O)c1ccccc1-c1ccccc1C(=O)Nc1ccc2c(c1)oc(=O)c1ccccc12 the results were ERAP1 inh 0.4, DENV2 CPE 9.2, RAD52 anneal inh -5.8 and AF4-AF9 inh -17.1.
For COc1cc(OC)c2ccc(=O)oc2c1C(CCN1CCN(c2ccccc2)CC1)c1ccc(N(C)C)cc1 (stereo not drawn) the results were FGF22 binding -0.5, ERAP1 inh 1.9, DENV2 CPE 6.0, RAD52 anneal inh -25.9 and AF4-AF9 inh 26.1*.
For Cc1n[nH]c(C)c1CCCCOc1ccccc1 the results were FGF22 binding 43.9*, ERAP1 inh -3.6, RAD52 anneal inh -2.9 and AF4-AF9 inh 0.5.
Screening CSc1cccc(NC(=O)CCNC(=O)c2ccco2)c1 returned FGF22 binding 43.2*, ERAP1 inh -2.4, DENV2 CPE 7.5, RAD52 anneal inh 11.0 and AF4-AF9 inh -2.7.
Screening C[C@H](CO)N1C[C@H](C)[C@@H](CN(C)Cc2ccc(-c3ccccc3)cc2)Oc2ccc(NC(=O)CCCCCC(=O)Nc3ccccc3N)cc2CC1=O returned FGF22 binding -0.1, ERAP1 inh 2.8, DENV2 CPE 17.8, RAD52 anneal inh -20.0 and AF4-AF9 inh -0.2.
CCn1cc(CN2CCN(Cc3cccc(OC)c3)C(CCO)C2)c(C)n1 (stereo not drawn) was read as FGF22 binding 43.0*, ERAP1 inh -0.8, DENV2 CPE -1.5, RAD52 anneal inh -7.3 and AF4-AF9 inh -2.1.
For O=C(CCC1CCCN(C(=O)c2ccc3c(c2)OCO3)C1)NCc1ccc(F)c(F)c1 (stereo not drawn) the results were FGF22 binding 42.9*, ERAP1 inh 1.0, DENV2 CPE 2.9, RAD52 anneal inh -7.3 and AF4-AF9 inh -1.8.
C[C@H](CO)N1C[C@H](C)[C@H](CN(C)C(=O)C2CC2)OCc2cnnn2CCCC1=O was read as FGF22 binding -0.1, ERAP1 inh 1.1, DENV2 CPE 112.5*!, RAD52 anneal inh -5.3 and AF4-AF9 inh 0.9.
`CC/C(=N\NC(=O)c1ccc2c(c1)OCO2)c1ccccc1` gave FGF22 binding 0.0, ERAP1 inh 4.7, DENV2 CPE 33.1*, RAD52 anneal inh -4.7 and AF4-AF9 inh 0.4.
`Cc1ccnc(NC(=O)c2ccc(Cl)c(NC(=O)CCc3ccccc3)c2)c1` gave ERAP1 inh -0.5, DENV2 CPE 13.1, RAD52 anneal inh -19.9 and AF4-AF9 inh -0.6.
Screening COC(=O)c1c(CC[C@@H](CO)NC(=O)N[C@@H](Cc2ccccc2)Cn2cc(-c3ccccc3)nn2)oc(C(=O)N2CCOCC2)c1C(=O)OC returned FGF22 binding -0.3, ERAP1 inh -0.8, DENV2 CPE 5.9, RAD52 anneal inh 5.6 and AF4-AF9 inh -2.5.
`CCCC#Cc1cnc2c(c1)C(=O)N([C@H](C)CO)C[C@@H](C)[C@@H](CN(C)C(=O)NC1CCCC1)O2` gave FGF22 binding -0.1, ERAP1 inh -0.2, DENV2 CPE 45.3*, RAD52 anneal inh 1.7 and AF4-AF9 inh -3.3.
